The supplement of paper PMC5662767
Where a name gives a salt, the structure may show the parent alone.

Test system: Drosophila S2 cl14 SmoIP sensor cells
Test: normalized SmoIP GFP fluorescence (untreated unstimulated = 0%, untreated Hh-stimulated = 100%); higher = more Smo activation sensor fluorescence
Settings: compound concentration: 2 uM, 24 h
[1] = stimulation: Hh conditioned medium (+Hh)
[2] = stimulation: mock conditioned medium (-Hh)
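Further: flow cytometry read-out as median GFP intensity of gated cells, compounds added 30 min before Hh-conditioned or mock medium, mock-treated cells serving as unstimulated baseline.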

Q: With `CC(=O)N1CCN(c2ccc(OCC3COC(Cn4ccnc4)(c4ccc(Cl)cc4Cl)O3)cc2)CC1` (stereo not drawn) [Ketoconazole] as the compound, how does the “normalized SmoIP GFP fluorescence” value [1] read?
A: Its value is 109%.

Q: What about the “normalized SmoIP GFP fluorescence” value [2] of the same compound?
A: The value was 2.64%.

Q: Which results are given for `Cn1cc(-c2ccc3nnc(Sc4ccc5ncccc5c4)n3n2)cn1`?
A: normalized SmoIP GFP fluorescence [1]: 96.1%; normalized SmoIP GFP fluorescence [2]: -1.88%

Q: For `CC1(C)CCC(CN2CCN(c3ccc(C(=O)NS(=O)(=O)c4ccc(NCC5CCOCC5)c([N+](=O)[O-])c4)c(Oc4cnc5[nH]ccc5c4)c3)CC2)=C(c2ccc(Cl)cc2)C1`, which “normalized SmoIP GFP fluorescence” value [1] is on record?
A: Its value is 104%.

Q: What about the “normalized SmoIP GFP fluorescence” value [2] of the same compound?
A: Its value is -2.82%.

Q: What does the source list for `O=C1[C@H](Cc2ccc(O)cc2)N2C(=O)CCN(C(=O)NCc3ccccc3)[C@H]2CN1Cc1cccc2ccccc12`?
A: normalized SmoIP GFP fluorescence [1]: 125%; normalized SmoIP GFP fluorescence [2]: -2.82%

Q: What does the source list for `CCc1ccc(OCc2ccccc2C(=O)Nc2ccc3nc(C)cc(N)c3c2)cc1`?
A: normalized SmoIP GFP fluorescence [1]: 164%; normalized SmoIP GFP fluorescence [2]: 14.4%

Q: Which results are given for `CCN1CCN(Cc2ccc(Nc3ncc(F)c(-c4cc(F)c5nc(C)n(C(C)C)c5c4)n3)nc2)CC1`?
A: normalized SmoIP GFP fluorescence [1]: 158%; normalized SmoIP GFP fluorescence [2]: 50.1%

Q: What does the source list for `O=C(O)c1ccc(Nc2ncc3c(n2)-c2ccc(Cl)cc2C(c2c(F)cccc2F)=NC3)cc1`?
A: normalized SmoIP GFP fluorescence [1]: 271%; normalized SmoIP GFP fluorescence [2]: 46.7%

Q: For `c1cc(-c2cnn3cc(-c4ccc(N5CCNCC5)cc4)cnc23)c2cccnc2c1`, which “normalized SmoIP GFP fluorescence” value [1] is on record?
A: Its value is 120%.

Q: What about the “normalized SmoIP GFP fluorescence” value [2] of the same compound?
A: Its value is 2.12%.

Q: What does the source list for `CC(C)(O)CC(=O)NCCn1ccc2ncnc(Nc3ccc(Oc4cccc(C(F)(F)F)c4)c(Cl)c3)c21`?
A: normalized SmoIP GFP fluorescence [1]: 116%; normalized SmoIP GFP fluorescence [2]: 3.66%

Q: Which results are given for `NC(=O)c1ccc(N(C(N)=O)c2c(F)cccc2F)nc1-c1ccc(F)cc1F`?
A: normalized SmoIP GFP fluorescence [1]: 103%; normalized SmoIP GFP fluorescence [2]: -3.5%

Q: What does the source list for `CCNC(=O)Nc1ccc(-c2nc3c(c(N4CCOC[C@@H]4C)n2)CCN(C2COC2)C3)cc1`?
A: normalized SmoIP GFP fluorescence [1]: 93.3%; normalized SmoIP GFP fluorescence [2]: -0.151%

Q: How did the “normalized SmoIP GFP fluorescence” value [1] turn out when `Cc1cnc(NC(=O)Nc2cc(Br)c(C)cc2OC[C@@H]2CNCCO2)cn1` was run?
A: Its value is 112%.

Q: And the “normalized SmoIP GFP fluorescence” value [2]?
A: The value was -14.5%.

Q: How did the “normalized SmoIP GFP fluorescence” value [1] turn out when `CC1=C(C(=O)OC2CCCCC2)C(c2ccc([N+](=O)[O-])cc2)C2=C(CC(C)(C)CC2=O)N1` (stereo not drawn) was run?
A: Its value is 117%.

Q: What about the “normalized SmoIP GFP fluorescence” value [2] of the same compound?
A: Its value is 4.26%.

Q: Which results are given for `Cc1cnc(-c2cc(N3CCN(C(=O)CCS(C)(=O)=O)CC3)ncc2Cl)c(C)c1`?
A: normalized SmoIP GFP fluorescence [1]: 102%; normalized SmoIP GFP fluorescence [2]: -1.63%

Q: For `Nc1nc(N)c2nc(-c3cccc(O)c3)c(-c3cccc(O)c3)nc2n1`, which “normalized SmoIP GFP fluorescence” value [1] is on record?
A: The value was 110%.

Q: What about the “normalized SmoIP GFP fluorescence” value [2] of the same compound?
A: The value was -5.01%.

Q: `O=C(Nc1ccccc1Br)N[C@@H]1CCN(c2ccc(C(F)(F)F)cn2)C1` was tested. Which “normalized SmoIP GFP fluorescence” value [1] did it give?
A: Its value is 137%.

Q: What about the “normalized SmoIP GFP fluorescence” value [2] of the same compound?
A: The value was -2.82%.

Q: What does the source list for `O=C(O)C1(Cc2cccc(Nc3nccs3)n2)CCC(Oc2cccc(Cl)c2F)CC1` (stereo not drawn)?
A: normalized SmoIP GFP fluorescence [1]: 179%; normalized SmoIP GFP fluorescence [2]: 24.4%

Q: What does the source list for `COc1cc2nccc(Oc3ccc(NC(=O)NC4CC4)c(Cl)c3)c2cc1C(N)=O`?
A: normalized SmoIP GFP fluorescence [1]: 99.3%; normalized SmoIP GFP fluorescence [2]: 7.92%

Q: `CCCCCCCCCCCC1=C(O)C(=O)C=C(O)C1=O` [embelin] was tested. Which “normalized SmoIP GFP fluorescence” value [1] did it give?
A: The value was 108%.

Q: And the “normalized SmoIP GFP fluorescence” value [2]?
A: The value was -2.08%.

Q: With `COc1c(C)cnc(Cn2cnc3c(Cl)nc(N)nc32)c1C` as the compound, how does the “normalized SmoIP GFP fluorescence” value [1] read?
A: Its value is 121%.

Q: And the “normalized SmoIP GFP fluorescence” value [2]?
A: The value was 34.5%.

Q: `COc1cc2ncnc(Nc3ccc(Cl)cc3F)c2cc1OC` was tested. Which “normalized SmoIP GFP fluorescence” value [1] did it give?
A: Its value is 99.3%.

Q: What about the “normalized SmoIP GFP fluorescence” value [2] of the same compound?
A: The value was -4.13%.

Q: What does the source list for `CCCCNc1ccc(C(=O)OCCN(C)C)cc1` [tetracaine-hydrochloride-pontocaine]?
A: normalized SmoIP GFP fluorescence [1]: 117%; normalized SmoIP GFP fluorescence [2]: -6.34%

Q: What does the source list for `CCCCOc1ccc(CC(=O)NO)cc1` [bufexamac]?
A: normalized SmoIP GFP fluorescence [1]: 98.6%; normalized SmoIP GFP fluorescence [2]: -3.05%

Q: With `C#Cc1cccc(Nc2ncnc3cc4c(cc23)OCCOCCOCCO4)c1` [icotinib] as the compound, how does the “normalized SmoIP GFP fluorescence” value [1] read?
A: The value was 93.3%.

Q: And the “normalized SmoIP GFP fluorescence” value [2]?
A: Its value is -1.63%.

Q: Which results are given for `C[C@H](Oc1cc(-c2cnn(C3CCNCC3)c2)cnc1N)c1c(Cl)ccc(F)c1Cl` [s-crizotinib]?
A: normalized SmoIP GFP fluorescence [1]: 114%; normalized SmoIP GFP fluorescence [2]: 7.39%

Q: Which “normalized SmoIP GFP fluorescence” value [1] does the source give for `O=C(CCCCCN1C(=O)c2cccc3cccc(c23)C1=O)NO` [scriptaid] here?
A: Its value is 163%.

Q: What about the “normalized SmoIP GFP fluorescence” value [2] of the same compound?
A: Its value is 10.9%.

Q: Which “normalized SmoIP GFP fluorescence” value [1] does the source give for `COc1cccc(Nc2c(C(N)=O)cnc3c(C)cc(S(=O)(=O)c4cccc(C(=O)N(C)C)c4)cc23)c1` here?
A: Its value is 111%.

Q: What about the “normalized SmoIP GFP fluorescence” value [2] of the same compound?
A: Its value is -16.1%.

Q: Which results are given for `Nc1nc(CC(=O)Nc2ccc(CCNC[C@H](O)c3ccccc3)cc2)cs1` [mirabegron-ym178]?
A: normalized SmoIP GFP fluorescence [1]: 108%; normalized SmoIP GFP fluorescence [2]: -5.15%

Q: `CC(C)N(CCCNC(=O)Nc1ccc(C(C)(C)C)cc1)C[C@H]1O[C@@H](n2cc(Br)c3c(N)ncnc32)[C@H](O)[C@@H]1O` was tested. Which “normalized SmoIP GFP fluorescence” value [1] did it give?
A: Its value is 140%.

Q: What about the “normalized SmoIP GFP fluorescence” value [2] of the same compound?
A: The value was 0.986%.

Q: For `NC(=O)Nc1sc(-c2ccc(F)cc2)cc1C(N)=O` [tpca-1], which “normalized SmoIP GFP fluorescence” value [1] is on record?
A: The value was 106%.

Q: And the “normalized SmoIP GFP fluorescence” value [2]?
A: The value was -3.79%.

Q: For `CCNC(=O)c1[nH]nc(-c2cc(Cl)c(O)cc2O)c1-c1ccc(OC)cc1`, which “normalized SmoIP GFP fluorescence” value [1] is on record?
A: Its value is 188%.

Q: And the “normalized SmoIP GFP fluorescence” value [2]?
A: Its value is 23.1%.

Q: For `COc1cccc(C=NCCN=Cc2cccc(OC)c2[O-])c1[O-].[Cl-].[Mn+3]`, which “normalized SmoIP GFP fluorescence” value [1] is on record?
A: Its value is 114%.

Q: What about the “normalized SmoIP GFP fluorescence” value [2] of the same compound?
A: Its value is -2.2%.

Q: For `CCCc1nn(C)c2c(=O)[nH]c(-c3cc(S(=O)(=O)N4CCN(C)CC4)ccc3OCC)nc12` [Sildenafil-citrate], which “normalized SmoIP GFP fluorescence” value [1] is on record?
A: Its value is 76.3%.

Q: And the “normalized SmoIP GFP fluorescence” value [2]?
A: The value was -1.88%.

Q: How did the “normalized SmoIP GFP fluorescence” value [1] turn out when `c1ccc2c(CC3=NCCN3)cccc2c1` [Naphazoline-hydrochloride-Naphcon] was run?
A: Its value is 118%.

Q: And the “normalized SmoIP GFP fluorescence” value [2]?
A: Its value is -11.6%.
